The list is not random: actives were taken first. Their share in the collection is about 4.7%.
TRHR agonist: TRH receptor (human) agonism. P34981. TRHR cells, calcium flux fluo-8, FDSS agonist mode. activation, % at 2 µM. actives 0.18% (n = 360,000). AID 493084; also: 0% is about no effect
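TRHR-expressing cells loaded with fluo-8 calcium dye; 23 nL library compound pin-transferred, kinetic FDSS fluorescence (Ex 480/Em 530) recorded about 180 s for agonist-induced calcium release, before a 10 nM TRH EC20 addition for potentiator mode.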
D1 ag: human D1 receptor agonism; P21728; HEK293 T-REx D1 cells, calcium flux, agonist mode; activation, % at 2 µM; actives 1% (n = 360,000); also: 0% is about no effect
Target sequence (P21728 whole entry, looked up): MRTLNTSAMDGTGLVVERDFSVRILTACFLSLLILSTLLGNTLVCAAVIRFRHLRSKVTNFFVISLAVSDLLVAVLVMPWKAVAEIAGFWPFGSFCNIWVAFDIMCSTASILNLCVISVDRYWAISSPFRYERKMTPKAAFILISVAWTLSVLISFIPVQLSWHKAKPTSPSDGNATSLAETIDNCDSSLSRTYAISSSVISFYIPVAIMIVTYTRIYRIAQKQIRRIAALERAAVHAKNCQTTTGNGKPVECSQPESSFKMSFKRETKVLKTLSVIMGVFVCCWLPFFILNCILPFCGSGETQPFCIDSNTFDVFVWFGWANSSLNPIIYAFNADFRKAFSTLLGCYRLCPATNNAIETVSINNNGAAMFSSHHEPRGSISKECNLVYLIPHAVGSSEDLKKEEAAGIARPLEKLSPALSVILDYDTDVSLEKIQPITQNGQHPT
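Inducible HEK293 T-REx D1 cells, force-coupled to calcium signalling, were plated at 4000 cells/well with tetracycline and held overnight at 30 C. After no-wash calcium dye loading, compound-evoked calcium rise over 180 s flagged agonists.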
D1 potentiator: potentiators of human D1 dopamine receptor; potentiation, % at 10 µM; actives 0.036% (n = 360,000); P21728; HEK293 TREx D1 cells, calcium flux, dopamine EC20 potentiation; in the data active = potentiation above about 30%; also: 0% is about no effect
TRHR enhancer: TRH receptor (human) allosteric enhancement. actives 0.66% (n = 360,000). P34981. TRHR cells, fluo-8 calcium fluorescence, EC20 TRH enhancement. enhancement, % at 2 µM. AID 493056; in the data active = enhancement above about 30%; also: 0% is about no effect
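TRHR-expressing cells loaded with fluo-8 calcium dye were read kinetically (ex 480/em 530) during compound addition, then stimulated with an EC20 of TRH (10 nM final). Enhancement of the Gq-mediated intracellular calcium response was scored.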
D1 antag: antagonists of human D1 dopamine receptor; actives 3.2% (n = 360,000); P21728; activity change, negative = inhibition, % at 10 µM; HEK293 TREx D1 cells, calcium flux, dopamine EC80; active compounds read low; in the data active = activity change below about -30%; also: % is scaled to controls: 0 for no effect and ±100 for the full control effect
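Calcium flux readout: force-coupled, inducible Hek293 Trex D1 line, cells induced overnight at 30 C with tetracycline, dye-loaded 30–90 min at RT. Antagonism scored against EC80 dopamine challenge given 180 s after compound.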
* hit, by the source's call; ! = not confirmed by another sample. Rule as the data show it, unless noted: active = activation above about 30%; inactive = the rest.

SMILES	TRHR agonist	D1 ag	D1 potentiator	TRHR enhancer	D1 antag
COc1ccccc1NC(=O)c1ccc(S(=O)(=O)N2CCC(C)CC2)cc1	-1	2	-4	-11	-32*
Cc1cccc(NC(=O)COC(=O)Cc2c[nH]c3ccccc23)c1C	0	2	0	-6	-32*
CCCCC(=O)OCC(=O)Nc1cccc(S(=O)(=O)NC2=NCCCCC2)c1	0	2	-5	-3	-32*
CN(C)CCNc1ncnc2c1sc1nc(-c3ccccc3)c3c(c12)CCCC3	2	14	-22	4	-80*
COc1ccc(NC2=CC(=O)CC(c3ccccc3)C2)c(OC)c1 (configuration not stated)	0	1	-5	2	24
COc1ccc(CCNC(=O)Cn2nc(C)c3c(C)n(-c4ccc(C)cc4)nc3c2=O)c(OC)c1	-1	2	-2	-8	-43*
CCc1ccc(/C=C2/SC(=S)N(CCC(=O)Nc3cccc(C(=O)O)c3)C2=O)cc1	-2	68*	2	8	9
COC(=O)c1ccccc1NC(=O)CCCS(=O)(=O)c1nc(-c2ccccc2OC)cc(C(F)(F)F)n1	0	1	1	-4	-2
Cc1ccc(S(=O)(=O)NCc2ccccn2)cc1C	1	3	-1	6	3
COc1ccccc1-c1ccc(=O)n(CC(=O)NC2CCc3ccccc32)n1 (configuration not stated)	0	88*	5	2	23
CCOC(=O)C1CCN(C(=O)Cn2c(=O)oc3cc(S(=O)(=O)N4CCCC4)ccc32)CC1	0	2	-4	-4	-13
Cc1cccc(NC(=O)CSc2nc3ccc(NC(=O)COc4ccc(Cl)cc4)cc3s2)c1	2	11	-1	4	-32*
Cc1cccc(C(=O)N2CCc3cc(-c4nc(NC(=O)CN5CCCC5)sc4C)ccc32)c1	0	5	-6	3	-2
COc1ccccc1-c1nnc(C2CCN(S(=O)(=O)c3ccc([N+](=O)[O-])cc3)CC2)o1	0	37*	-7	-14	-3
CC(C)CN(CCNC(=O)c1cc(-c2ccc(Cl)s2)nc2ccccc12)CC(C)C	0	2	0	-1	11
COc1cc(OC)c(-c2nc3cnccc3n2C)cc1OC	0	1	3	18	-7
CCOC(=O)c1c(C)[nH]c(CCC(=O)NCCCN2CCN(c3ccccc3F)CC2)c1C	0	1	-5	2	-24
COc1ccc(C(=O)NNC(=S)NC(=O)C(C)(C)C)cc1	79*	306*	-4	-11	-35*
O=C(c1cccc(F)c1)N1CCCN(C(=O)c2cccc(F)c2)CC1	0	1	-5	6	-81*
CCn1c(=O)c(-[n+]2ccccc2)c(O)c2ccccc21	-1	2	2	-3	-35*
Cc1ccc(NC(=O)OCCN2CCN(S(=O)(=O)c3ccc(C)cc3)CCC2=O)cc1	0	-5	-2	2	5
CCCCN(CC)CCCNC(=O)C1CCN(c2nc3ccc(CC)cc3s2)CC1	5	79*	6	-6	-62*
COc1ccc(-c2ccc(C(=O)O)c(=O)[nH]2)cc1	0	5	-2	-3	-30*
Cc1ccc(S(=O)(=O)/N=C2\C(=O)c3ccccc3C([O-])=C2n2cc[n+](CCC(C)C)c2)cc1	-1	1	1	-3	19
Cc1cc2c(s1)c1cnn(Cc3c(F)ccc(F)c3F)c(=O)c1n2C	1	0	-3	-2	4
CC(C)N=C(NC#N)SCc1ccccc1F	-1	2	-3	0	-49*
COc1ccc(-c2cc3nc(C)cc(N)n3n2)cc1	0	1	-3	30*	-5
Oc1cccc(/C=N/N2CCN(c3ccccn3)CC2)c1	0	2	-1	1	-6

Source: PubChem BioAssay (National Center for Advancing Translational Sciences (NCATS))
